The text below walks through data of PubChem BioAssay AID652054 (National Center for Advancing Translational Sciences (NCATS), 2013).

In all, about 360,000 compounds went through this assay and about 9,100 (2.5%) were called active. About 4% were inconclusive and are not listed. Cut-off read from the data, not from the text of the source: active = max response below about -50%; inconclusive = no clear call, values can overlap the other calls; inactive = above that. Many of the other results were omitted from the sample, so actives are more common in it than they were.
% is set by controls: 0 for no effect and ±100 for the full control effect.

Sequence of D(3) dopamine receptor (Homo sapiens) (P35462 whole entry, looked up): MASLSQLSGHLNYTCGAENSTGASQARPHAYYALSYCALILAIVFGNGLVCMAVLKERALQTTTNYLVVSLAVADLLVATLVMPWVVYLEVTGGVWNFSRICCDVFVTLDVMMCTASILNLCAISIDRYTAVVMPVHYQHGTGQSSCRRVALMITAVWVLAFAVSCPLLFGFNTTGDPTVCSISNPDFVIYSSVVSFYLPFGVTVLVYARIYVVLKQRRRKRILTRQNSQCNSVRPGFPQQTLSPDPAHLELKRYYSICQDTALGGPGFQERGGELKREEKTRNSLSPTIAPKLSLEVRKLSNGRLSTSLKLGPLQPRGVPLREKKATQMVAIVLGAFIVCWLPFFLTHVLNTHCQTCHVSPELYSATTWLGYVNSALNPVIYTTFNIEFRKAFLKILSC

The target of this assay is D(3) dopamine receptor (Homo sapiens) (UniProt P35462). Nature of the assay: qHTS of D3 Dopamine Receptor Antagonist: qHTS. Particulars: D3R cells, DiscoveRx beta-arrestin luminescence, antagonist mode; stronger effect = lower value. An excerpt:
D3 DARs represent a very important target for the treatment of several neuropsychiatric disorders. Indeed, one of the most promising therapeutic applications for the D3 DAR is in the area of addiction and related disorders. […] These findings have been observed with a number of addictive substances including cocaine, amphetamine, nicotine, and alcohol. […] Antagonism of the D3 DAR may also be therapeutic in the treatment of schizophrenia or psychosis. […] Since the D3 DAR is expressed in areas of the CNS associated with the control of mood and emotion, it has been hypothesized that selective antagonism of the D3 DAR may be effective in treating psychosis without inducing the motor side effects typically seen with D2 DAR antagonists.
This part of the project aims to discover novel antagonist.
NIH Chemical Genomics Center [NCGC]
NIH Molecular Libraries Probe Centers Network [MLPCN]
Assay Submitter (PI): David Sibley, NINDS
Freshly passaged cells are plated in 1536 well white, solid bottom plates at a density of 1500 cells/well in 3microl of complete media. After an overnight incubation at 37 degrees C in 5% CO2, cells are loaded with 23nl of test compound from the compound library (as well as dopamine controls) using a 1536 pintool and incubated at 37 degrees C for 90 minutes. Two microliters of DiscoveRx reagent is then added to all cells, and they are incubated for an additional 30 - 60 minutes at room temperature. Following incubation, luminescence is measured on a ViewLux CCD-based luminometer reader using a 20 sec exposure time.
Take `CC(C)(O)C#Cc1ccc(CNC[C@H]2O[C@@H](n3cnc4c(=O)[nH]c(N)nc43)[C@H](O)[C@@H]2O)s1`: the max response, negative = inhibition was 14.7% (inactive). As to `CC(=O)N1C[C@@H](CO)[C@@H](N(C)C(=O)c2ccco2)C[C@H]1c1ccccc1`, the max response, negative = inhibition was 0% (inactive). With `COc1ccc(-c2ccc(C(=O)NC(C)C)c3occc23)c(C)c1` the figure was 19.9% (inactive); with `COc1ccccc1CN1CCN(Cc2cc(OC)c(OC)cc2OC)CC1`, -21.9% (inactive). For the compound `CCOc1ccccc1NC(=O)CCN1CCN(S(=O)(=O)c2ccc(OC)cc2)CC1`, the max response, negative = inhibition is 38.4% (inactive). `COc1cccc(CN2CCN(Cc3ccc4cccc(F)c4n3)CC2CCO)c1` (stereo not drawn): the max response, negative = inhibition is -65.2% (active). Turning to `CCN(CC)CCNCc1ccc(OCc2ccc(Cl)nc2)c(OC)c1`, the max response, negative = inhibition is -23.1% (inactive). With `CCc1nc2c(OCCOc3ccccc3)cccn2c1N(C)C(=O)c1cccs1`, the max response, negative = inhibition was -19.8% (inactive). The value for `CCn1c(O)c(N=NC2=NC(=O)CS2)c2cc(C)ccc21` was -90.2% (active); that for `COc1ccc(C2CC(c3cccc(OC)c3)=NN2c2ccc(S(N)(=O)=O)cc2)cc1` (stereo not drawn) was 17.8% (inactive); that for `CCN(CC)CCNC(=O)c1ccc(NS(=O)(=O)c2ccc3c(c2)OCCO3)cc1` was 2.66% (inactive). With `COc1ccc(OC)c(NC(=O)C2CCCN2S(=O)(=O)c2ccc3c(c2)CC(C)N3C(C)=O)c1` (stereo not drawn) the figure was -11.1% (inactive); with `CCOc1ccc(CCN2C(=S)N([C@@H](CC(C)C)CN3CCC[C@@H]3CN3C(=S)NC[C@@H]3Cc3ccc(O)cc3)C[C@@H]2Cc2ccc(O)cc2)cc1`, 1.51% (inactive). With `Cc1cccc(CN2CCC(CNC(=O)Nc3ccc(F)c(Cl)c3)CC2)c1` the figure was -60.2% (active). For the compound `O=C(NCc1ccccc1)C(c1ccc(F)cc1)N1CCN(C(=O)C2CCCO2)CC1` (stereo not drawn), the max response, negative = inhibition was 29.8% (inactive). As for `Cc1ccc(NC(=O)N2CCC(O)(c3cccnc3)CC2)cc1`, the max response, negative = inhibition is 1.47% (inactive). With `CCN(CC)CCN(C)C(c1ccnc2ccccc12)c1nnnn1-c1ccc2c(c1)OCCO2` (stereo not drawn) the figure was 0% (inactive); with `CC(=O)Nc1cccc(OCC(=O)/C=C2\N(C)c3ccccc3C2(C)C)c1`, 12.1% (inactive). The value for `CC(=O)Nc1ccc2c3c(ccc([N+](=O)[O-])c13)CC2` was -18.8% (inactive). With `CCc1cccc(OC2OC(CO)C(O)C(O)C2NC(C)=O)c1` (stereo not drawn) the figure was -21.8% (inactive); with `c1ccc(C(c2ccccc2)N2CCN(Cc3nnnn3C3CCCCC3)CC2)cc1`, -13.5% (inactive).

Take `CC(C)OCC(O)CN1CCN(C(c2ccccc2)c2ccccc2)CC1` (stereo not drawn): the max response, negative = inhibition was -50.4% (active). With `Cc1ccc(F)c(S(=O)(=O)NC(=O)C2(C)CCN2C(=O)c2ccco2)c1` (stereo not drawn) the figure was 0% (inactive).
